# Laboratory results from PubChem BioAssay.
# Calls of active or inactive are those of the source.
# How the values were obtained:
# [1] = biological target: Albumin (Bos taurus) (UniProt P02769); test: bovine serum albumin binders on microarray, profiling panel, artefact control for SMM control protein annotation, biochemical, small-molecule microarray, Alexa647 label, 635/667 nm fluorescence (AID 1118); conditions: BSA-A647 binding, fluorescence 635 nm, higher = more signal;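 further: score merges 667 nm emission intensity and signal-to-noise per printed compound spot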
# [2] = small-molecule microarray binders of probe aXIP, primary screen, biochemical, NeuroSMM set, 635/667 nm fluorescence (AID 1119); conditions: higher = more signal, called active from +8 up or from −8 down;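 further: probe is the protein aXip251-270 applied at 1 µg/mL to compound-printed slides; binding of probe to printed compounds measured as 667 nm fluorescence plus signal to noise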
# [3] = small-molecule binders of probe aNOTCH3, primary screen, biochemical, small-molecule microarray, 635/667 nm fluorescence (AID 1120); conditions: higher = more signal;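 further: probe is a biotin-tagged antibody raised against NOTCH3 rather than NOTCH3 protein; score merges spot fluorescence near 667 nm with spot signal to noise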
# [4] = small-molecule binders of probe aNOTCH2, primary screen, biochemical, small-molecule microarray, 635/667 nm fluorescence (AID 1121); conditions: higher = more signal;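 further: score merges feature fluorescence read at 667 nm with its signal to noise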
# [5] = biological target: Carbonic anhydrase 2 (Homo sapiens) (UniProt P00918); test: CAII small-molecule binders, profiling panel, biochemical, small-molecule microarray, Alexa647-labelled CAII (AID 1122); conditions: CAII-A647 binding fluorescence, higher = more signal
# [6] = COS7 lysate on small-molecule microarray, probe aHis, 635 nm (AID 1123); conditions: COS7 cell lysate, fluorescence, higher = more signal;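 further: z-score combines 667nm fluorescence intensity with signal-to-noise per printed compound spot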
# [7] = compound binding in COS7 lysate, probe aLAP1, primary screen, cell lysate, small-molecule microarray (AID 1124); conditions: probe aLAP1, fluorescence, higher = more signal;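 further: lysate comes from COS7 cells expressing LAP1 and is applied at 0.3 µg/mL; score merges spot fluorescence near 667 nm with signal-to-noise over triplicate slides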
# [8] = tested on: Sam68 (KHDRBS1); test: Sam68 small-molecule binders, primary screen, biochemical, small-molecule microarray, 635 nm fluorescence (AID 1125); conditions: small-molecule microarray binding, higher = more signal;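 further: score merges 667 nm channel intensity with signal to noise over triplicate slides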
# [9] = tested on: Chordin-like protein 2 (CHRDL2); test: CHRDL2 small-molecule binders, primary screen, biochemical, small-molecule microarray, 635 nm fluorescence (AID 1126); conditions: small-molecule microarray binding, fluorescence 635 nm; higher = more signal;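 further: printed compound slides probed with Chrdl2 protein at 4 µg/mL for 1 h at 4 C; score merges 667 nm emission intensity with signal to noise over three replicate slides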
# [10] = biological target: Concanavalin-A (Canavalia ensiformis) (UniProt P02866); test: ConA small-molecule binders, primary screen, artefact control for SMM control protein annotation, biochemical, small-molecule microarray, Alexa647 label, 635 nm (AID 1127); conditions: ConA-A647 binding fluorescence, higher = more signal;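 further: z combines 667 nm emission intensity with signal-to-noise across three replicate slides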
# [11] = anti-His antibody binders, primary screen, artefact control for SMM control protein annotation, biochemical, small-molecule microarray, 635 nm fluorescence (AID 1128); conditions: anti-His Alexa647 antibody binding, higher = more signal;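 further: score merges feature fluorescence with signal-to-noise for each printed compound spot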
# [12] = tested on: Human papillomavirus type 1a E7 protein (residues 1-88); test: HPV1a E7 small-molecule binders, primary screen, biochemical, small-molecule microarray, residues 1-88, 635 nm (AID 1129); conditions: small-molecule microarray binding, fluorescence 635 nm; higher = more signal
# [13] = biological target: Focal adhesion kinase 1 (Homo sapiens) (UniProt Q05397); test: small-molecule microarray binders of FAK, primary screen, biochemical, 635/667 nm fluorescence, BSA, DTT (AID 1130); conditions: PTK2 binding, 635 nm fluorescence, higher = more signal;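 further: composite of spot emission at 667 nm and signal to noise over triplicate slides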
# [14] = tested on: Fibrinogen (Alexa647-labelled); test: fibrinogen binders on compound microarrays, profiling panel, artefact control for SMM control-protein annotation, biochemical, small-molecule microarray, 635/667 nm fluorescence (AID 1131); conditions: fibrinogen-A647 binding fluorescence, higher = more signal;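 further: z-score merges 667 nm fluorescence with per-spot signal-to-noise over triplicate slides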
# [15] = biological target: Follistatin (Homo sapiens) (UniProt P19883); test: follistatin binders on small-molecule microarrays, primary screen, biochemical, small-molecule microarray, 635/667 nm fluorescence (AID 1132); conditions: FST binding, 635 nm fluorescence, higher = more signal
# [16] = biological target: Fibroblast growth factor 2 (Homo sapiens) (UniProt P09038); test: FGF2 binders on small-molecule microarrays, primary screen, biochemical, small-molecule microarray, 635/667 nm fluorescence (AID 1133); conditions: small-molecule microarray binding, FGF2, fluorescence 635/667; higher = more signal
# [17] = mitochondrial membrane potential change in A549 cells, profiling panel, cell-based, JC-1 fluorescence, basal, 24 h, 100 nL (AID 1138); conditions: higher = more signal;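 further: A549 lung adenocarcinoma cells under basal conditions with no added stimulus; test concentration not given here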
# [18] = tested on: Lefty1; test: Lefty1 binders on small-molecule microarrays, primary screen, biochemical, small-molecule microarray, 635/667 nm fluorescence (AID 1139); conditions: small-molecule microarray binding, fluorescence 635/667; higher = more signal
# [19] = tested on: wheat germ agglutinin (Triticum aestivum), Alexa647-labelled; test: wheat germ agglutinin binders on compound microarrays, profiling panel, artefact control for SMM control-protein annotation, biochemical, small-molecule microarray, 635/667 nm fluorescence (AID 1140); conditions: WGA-A647 binding, 635 nm fluorescence, higher = more signal;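 further: score merges 667 nm feature emission with signal to noise over triplicate slides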
# [20] = biological target: Luciferin 4-monooxygenase (Photinus pyralis) (UniProt P08659); test: firefly luciferase enzyme inhibitors, primary screen, biochemical, luminescence, purified enzyme, 2006 set (AID 1141); conditions: SteadyGlo luminescence, 30 min, higher = more signal, called active from +8 up or from −8 down;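 further: cell-free assay with purified firefly luciferase at 100 ng per well in PBS; test concentration not given here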
# Sequence of Luciferin 4-monooxygenase (Photinus pyralis) (P08659 whole entry, looked up): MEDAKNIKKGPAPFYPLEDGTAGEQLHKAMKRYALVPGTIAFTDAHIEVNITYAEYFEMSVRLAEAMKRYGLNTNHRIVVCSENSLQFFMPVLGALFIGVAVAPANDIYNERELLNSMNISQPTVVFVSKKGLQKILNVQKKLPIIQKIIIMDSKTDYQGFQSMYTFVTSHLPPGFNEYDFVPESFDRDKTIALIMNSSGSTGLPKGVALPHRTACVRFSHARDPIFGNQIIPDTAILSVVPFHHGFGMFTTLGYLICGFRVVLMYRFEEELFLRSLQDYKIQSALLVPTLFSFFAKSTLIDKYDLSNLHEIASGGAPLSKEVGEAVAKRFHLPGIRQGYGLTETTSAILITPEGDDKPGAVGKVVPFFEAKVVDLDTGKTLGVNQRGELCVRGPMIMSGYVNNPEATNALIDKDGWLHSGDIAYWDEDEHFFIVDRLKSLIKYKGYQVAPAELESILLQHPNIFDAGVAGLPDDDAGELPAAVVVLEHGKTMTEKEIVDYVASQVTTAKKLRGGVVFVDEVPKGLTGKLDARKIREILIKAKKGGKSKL
# Sequence of Follistatin (Homo sapiens) (P19883 whole entry, looked up): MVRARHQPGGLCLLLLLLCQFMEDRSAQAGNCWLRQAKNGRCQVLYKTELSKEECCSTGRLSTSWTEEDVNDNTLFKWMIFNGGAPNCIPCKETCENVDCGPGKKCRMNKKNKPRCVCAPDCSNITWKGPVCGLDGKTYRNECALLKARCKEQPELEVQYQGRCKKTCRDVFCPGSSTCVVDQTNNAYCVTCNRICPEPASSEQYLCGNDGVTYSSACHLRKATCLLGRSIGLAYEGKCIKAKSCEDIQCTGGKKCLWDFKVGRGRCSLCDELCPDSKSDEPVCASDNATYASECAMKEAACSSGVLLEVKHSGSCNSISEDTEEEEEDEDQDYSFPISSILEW
# Sequence of Concanavalin-A (Canavalia ensiformis) (P02866 whole entry, looked up): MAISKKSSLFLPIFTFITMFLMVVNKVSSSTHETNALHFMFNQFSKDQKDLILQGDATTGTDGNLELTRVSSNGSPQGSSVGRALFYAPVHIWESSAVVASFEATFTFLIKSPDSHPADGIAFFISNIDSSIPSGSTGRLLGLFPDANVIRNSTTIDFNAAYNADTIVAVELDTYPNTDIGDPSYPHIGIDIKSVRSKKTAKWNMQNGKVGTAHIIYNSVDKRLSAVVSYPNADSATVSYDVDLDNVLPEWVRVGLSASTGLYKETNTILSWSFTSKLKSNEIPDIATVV
# Sequence of Fibroblast growth factor 2 (Homo sapiens) (P09038 whole entry, looked up): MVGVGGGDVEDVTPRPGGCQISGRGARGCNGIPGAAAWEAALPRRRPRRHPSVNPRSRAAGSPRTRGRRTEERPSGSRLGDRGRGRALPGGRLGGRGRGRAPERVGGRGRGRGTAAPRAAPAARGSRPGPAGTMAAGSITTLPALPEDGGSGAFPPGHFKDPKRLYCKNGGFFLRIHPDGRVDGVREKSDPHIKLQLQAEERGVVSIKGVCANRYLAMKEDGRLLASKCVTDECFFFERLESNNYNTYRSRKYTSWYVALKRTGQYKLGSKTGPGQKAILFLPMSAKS
# Sequence of Albumin (Bos taurus) (P02769 whole entry, looked up): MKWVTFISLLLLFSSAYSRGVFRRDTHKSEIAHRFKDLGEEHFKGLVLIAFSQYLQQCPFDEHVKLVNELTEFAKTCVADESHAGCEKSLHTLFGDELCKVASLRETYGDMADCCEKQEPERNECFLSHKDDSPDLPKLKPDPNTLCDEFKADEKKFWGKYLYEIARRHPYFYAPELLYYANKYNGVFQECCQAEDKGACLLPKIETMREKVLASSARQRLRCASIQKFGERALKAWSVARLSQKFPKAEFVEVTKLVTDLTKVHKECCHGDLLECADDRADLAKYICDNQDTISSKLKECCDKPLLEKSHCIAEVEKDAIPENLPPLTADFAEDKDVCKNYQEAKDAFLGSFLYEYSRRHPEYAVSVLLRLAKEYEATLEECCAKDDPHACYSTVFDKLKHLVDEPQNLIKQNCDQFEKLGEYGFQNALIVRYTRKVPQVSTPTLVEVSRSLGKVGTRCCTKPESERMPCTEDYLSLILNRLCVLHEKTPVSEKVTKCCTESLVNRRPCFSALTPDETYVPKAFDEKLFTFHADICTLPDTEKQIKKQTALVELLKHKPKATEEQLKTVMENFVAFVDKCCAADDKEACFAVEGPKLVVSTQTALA
# Sequence of Focal adhesion kinase 1 (Homo sapiens) (Q05397 whole entry, looked up): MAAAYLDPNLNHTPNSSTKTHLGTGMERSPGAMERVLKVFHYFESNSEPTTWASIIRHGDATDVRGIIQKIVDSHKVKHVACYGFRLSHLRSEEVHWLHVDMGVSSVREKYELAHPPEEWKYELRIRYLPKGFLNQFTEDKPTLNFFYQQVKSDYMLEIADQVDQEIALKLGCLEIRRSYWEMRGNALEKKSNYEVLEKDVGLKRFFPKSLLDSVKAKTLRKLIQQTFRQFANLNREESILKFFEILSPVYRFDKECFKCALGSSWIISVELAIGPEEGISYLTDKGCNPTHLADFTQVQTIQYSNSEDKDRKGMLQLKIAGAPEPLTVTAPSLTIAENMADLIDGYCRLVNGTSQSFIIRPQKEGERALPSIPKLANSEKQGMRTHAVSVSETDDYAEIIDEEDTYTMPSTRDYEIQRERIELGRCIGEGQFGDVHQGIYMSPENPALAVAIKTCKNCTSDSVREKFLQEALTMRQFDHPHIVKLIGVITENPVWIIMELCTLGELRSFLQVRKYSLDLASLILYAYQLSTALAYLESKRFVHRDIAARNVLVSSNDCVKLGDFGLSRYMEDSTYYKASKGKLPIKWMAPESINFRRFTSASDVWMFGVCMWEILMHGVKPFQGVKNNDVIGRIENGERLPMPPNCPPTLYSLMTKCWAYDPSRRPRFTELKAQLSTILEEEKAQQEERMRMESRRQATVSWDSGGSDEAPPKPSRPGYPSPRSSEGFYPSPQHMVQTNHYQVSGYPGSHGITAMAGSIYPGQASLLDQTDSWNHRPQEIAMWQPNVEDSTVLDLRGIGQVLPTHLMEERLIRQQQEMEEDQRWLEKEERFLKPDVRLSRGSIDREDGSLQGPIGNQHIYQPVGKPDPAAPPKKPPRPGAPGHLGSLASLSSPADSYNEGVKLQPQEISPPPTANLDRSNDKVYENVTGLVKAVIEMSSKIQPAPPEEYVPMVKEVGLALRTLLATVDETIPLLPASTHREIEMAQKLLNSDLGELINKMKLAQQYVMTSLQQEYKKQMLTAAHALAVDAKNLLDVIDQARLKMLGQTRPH
SMILES,composite z-score [1],composite Z-score [2],composite z-score [3],composite z-score [4],composite z-score [5],composite z-score [6],composite z-score [7],composite z-score [8],composite z-score [9],composite z-score [10],composite z-score [11],composite z-score [12],composite z-score [13],composite z-score [14],composite z-score [15],composite z-score [16],z-score [17],composite z-score [18],composite z-score [19],z-score [20]
[N-]=[N+]=NCc1ccccc1C[C@]1(C(=O)NCC(O)CO)N=C(c2ccc(OCCCO)cc2)O[C@H]1c1ccccc1CN=[N+]=[N-] (stereo not given in full),0.801,0.496 (inactive),0.303,-0.108,0.404,3.05,0.137,1.12,-0.86,1.11,2.73,1.2,0.116,0.973,1.3,0.495,0.618,-0.204,0.205,-0.0074 (inactive)
O=C1O[C@H](c2ccccc2)[C@H](c2ccccc2)N2[C@H]1[C@@H](C(=O)O)[C@]1(C(=O)Nc3ccccc31)[C@H]2c1ccc(O)cc1,-0.731,-0.0012 (inactive),-0.135,-0.131,0.673,0.969,1.01,-0.43,-0.632,0.586,-0.585,-0.0964,0.133,-1.31,0.0111,0.152,0.226,-0.634,-0.55,0.002 (inactive)
COC(=O)C(CC#Cc1ccc2c(c1)[C@]1(C(=O)N2)[C@H](C(=O)O)[C@H]2C(=O)O[C@H](c3ccccc3)[C@H](c3ccccc3)N2[C@@H]1c1ccccc1OCCO)C(=O)OC,0.788,-0.051 (inactive),0.277,0.054,0.684,1.62,1.11,1.32,0.364,1.15,2.8,1.24,0.712,0.95,1.18,0.838,-1.01,0.976,1.18,-3.09 (inactive)
CN(C)CCCNC(=O)[C@@]1(C)c2ccccc2C(=O)N(Cc2cc(C(F)(F)F)cc(C(F)(F)F)c2)[C@H]1c1ccc(CO)cc1,0.193,0.222 (inactive),-0.0984,-0.0341,0.485,0.155,0.0017,-0.546,-1.03,-1.04,-0.216,-0.446,-0.24,-2.28,-0.775,-0.762,-0.0872,-1.03,-0.973,0.386 (inactive)
C=CC1c2cc(O)c(OC)cc2CCN1Cc1sc2ccccc2c1Cl (stereo not given),0.854,-0.967 (inactive),0.177,-0.0772,0.79,1.46,0.381,0.807,0.575,0.859,0.13,0.696,-0.025,0.863,1.28,-0.416,-0.68,0.188,0.983,-0.707 (inactive)
C=CCN1C(=O)[C@@]2(CCC(=O)OC(C)(C)C)N=C(c3ccc(OCCCO)cc3)O[C@H]2c2ccccc21,0.71,0.0873 (inactive),0.108,0.0484,0.654,1.33,0.0616,0.817,0.145,1.16,2.33,0.909,1.54,0.652,1.23,0.898,-0.758,0.319,0.525,-4.58 (inactive)
C=C(COC)/C(=C/C[C@@H](OC(=O)c1ccncc1)c1cccc(OCCO)c1)c1cnc2ccccc2c1,0.716,0.161 (inactive),0.43,0.0815,1.01,1.91,0.919,1.31,1.44,1.24,2.26,1.17,0.191,0.922,1.48,1.68,0.746,1.64,1.55,-1.68 (inactive)
[N-]=[N+]=Nc1ccccc1C[C@@]1(C(=O)O)N=C(c2ccc(OCCCO)cc2)O[C@@H]1c1ccccc1,0.952,0.77 (inactive),0.0208,-0.0895,0.799,2.76,0.45,1.03,-0.777,1.15,1.22,0.749,0.769,0.997,0.247,-0.0664,0.528,-0.634,1.09,-0.972 (inactive)
Cc1ccc(F)cc1S(=O)(=O)N[C@@H]1CCN(Cc2ccc(Oc3ccccc3)cc2)C1,-0.274,-0.608 (inactive),0.154,-0.165,0.304,-0.13,-0.305,-0.68,0.861,-0.905,0.258,-0.922,-0.271,0.738,1.03,0.424,0.663,1.09,0.853,0.453 (inactive)
COCCOC(=O)N1C(=O)[C@@]2(c3cc(C#CC4=CCCCC4)ccc31)[C@H](c1ccc(O)cc1)N1[C@H](c3ccccc3)[C@H](c3ccccc3)OC(=O)[C@H]1[C@@H]2C(=O)Nc1nc2ccccc2s1,0.802,-0.202 (inactive),0.302,-0.121,0.556,2.78,0.657,1.32,0.206,1.12,0.494,1.21,0.822,0.93,0.862,1.08,-1.94,1.52,0.657,-0.946 (inactive)
C=C(C(=O)CC[C@H](OC(=O)c1cccnc1)c1ccc(CO)o1)C(C)C,0.0812,0.674 (inactive),0.0596,-0.0633,0.655,0.403,0.309,0.839,0.302,0.645,-0.109,1.09,-0.22,0.88,0.886,0.962,-0.559,1.04,0.884,-1.55 (inactive)
COC(=O)[C@@]1(Cc2ccc(OC)cc2)[C@H]2c3cc(C(=O)N4CCCC4)n(CCc4cc5ccccc5[nH]4)c3C[C@H]2CN1C(=O)c1ccccc1,1.01,1.33 (inactive),0.353,0.213,0.587,3.04,0.816,1.31,-0.65,1.13,2.2,1.25,0.832,0.98,1.18,0.754,1.3,-0.246,1.05,1.91 (inactive)
CC=CC(O)C1C=CC2C(=O)N(c3ccccc3)C(=O)C2N1Nc1ccc([N+](=O)[O-])cc1 (stereo not given),0.0015,-0.127 (inactive),-0.0044,-0.123,0.661,0.657,0.865,0.729,0.414,0.217,1.58,0.644,0.427,0.752,0.495,0.194,-0.645,0.112,0.645,1.28 (inactive)
CCCNC(=O)[C@@]1(c2ccc([N+](=O)[O-])cc2)CC(=O)N(C2CCCCC2)[C@@H]1c1ccc(CO)cc1I,0.529,0.116 (inactive),-0.0328,-0.0635,0.71,1.73,0.521,1.25,-0.0452,1.07,2.18,0.949,0.178,0.34,1.21,1.52,1.4,1.01,1.1,-0.424 (inactive)
